In the supplement of paper PMC11417369:
The full ranking holds about 25,000 sequences; the median of “ln(normalized median fluorescence intensity)” is about 6.7, and the highest 2% start at about 10. Many of the other results were omitted from the sample, so the highest values are more common in it than they were.

test system: PfHDP1 homeodomain (GST-tagged); assay: gcPBM binding intensity (ln(normalized median fluorescence intensity)); higher = stronger DNA binding
Procedure, shortened: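 GST-tagged P. falciparum DNA-binding domains, expressed in E. coli (about 25 μg on average), were applied for 1 h to an Agilent 4 × 180k array of primer-extended double-stranded 36-bp intergenic genomic probes plus negative controls. The binding buffer was 1× PBS with 1% milk, 0.2 mg/ml BSA, 0.5% salmon testes DNA and 0.03% Triton X-100. Bound protein was detected with Alexa488 anti-GST antibody and scanned at 488 nm. Binding intensity is the highest Masliner-normalised natural-log median intensity across replicate spots of either probe orientation.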

| Sequence | gcPBM binding intensity (ln) |
| --- | --- |
| AGAGTACAAGTAAATACACACATATAGATGAAAATA [CACACA_site6635] | 6.88 |
| TTCCTCTTAATATGTGCACACTAAATTATAACATAA [CACACA_site3260] | 11.1 |
| TTATATTATTCGTGTGTGCACGATATTTCATAATTG [GTGCAC_site9767] | 8.92 |
| TTATCACATTATTGCACACACATAAAGAAAAAAATA [CACACA_site2841] | 9.63 |
| AATTATAAATCTTGCACACAAAAAAAATAATAAAAA [CACACA_site2434] | 8.67 |
| TGTATTAAATTTTGAACACACAAAATAAAACATATA [CACACA_site1672] | 6.54 |
| ATATATTTATTTTGTGCACACAACGCAAACCTTTTA [CACACA_site3508] | 11.3 |
| AATATTCAATATAAAGTGCATTATTGTGGACCTAAT | 8.94 |
| ATTATTAATAATTGTGTGCACAAATATTTATATGCT | 10.6 |
| AAAAAAAATTAATTAGTGCAAAATATATACAAAATA [GTGCAC_site9762] | 10.4 |
| TATTTATTTTTTTTTGTGCACTTAATATAATCTTAC | 9.51 |
| TTATTATTCATATATTCACACATTAAAATTTTTCAA [CACACA_site4243] | 6.62 |
| ATATATATATAATAAGTGCAAAAAAAAGAAAAAAAT | 9.3 |
| CACATATATATGTGTGCATGTTGTATTATATATTTA [TGCATGCA_site632] | 8.72 |
| TGTAGAAATGGGTGCACACACATATAAAATCTATAT [CACACA_site7224] | 10.4 |
| GTCTCCTTTATTTTTGGTACAGATAAGATAAAAGGA [XGTACX_site1591] | 6.46 |
| AAAAAAAAAAAGCACACACACATATGAGTATATATA [CACACA_site4683] | 6.91 |
| AAAAAATAAAAAGATACACACATATGTATAATATAC [CACACA_site1496] | 6.83 |
| TATAAAAATGTGCACACACACACATATTTATATTTA [CACACA_site6826] | 10.1 |
| AACGGGTAATGCACAAAAAAAAAAAAATAAAATAAA [TGCATGCA_negctrl_site474] | 10.9 |
| TATATATAATATTATACACACATATCTGCATAATAT [CACACA_site4202] | 7.05 |
| TTTATATTTTTTTTTGCACACTTTAAAAAAATATAT [CACACA_site1146] | 9.29 |
| CCCACATAAAAAAATAAACACACATATGTATATATA [CACACA_site9040] | 7.07 |
| TTATAAAAAATTTTAGTGCATATATGATTTATATAT [GTGCAC_site9831] | 9.44 |

| Sequence | gcPBM binding intensity (ln) |
| --- | --- |
| GCACACATATAATTAAACATATATTTGTATTATTTT [GTGCAC_negctrl_site327] | 6.5 |
| ATATATATATTAAAGGTGCACAAATAAATATATACA [GTGCAC_site9532] | 9.88 |
| TAATTATTACACGGTATTATATATAATATGTTAAAA [GTGCAC_negctrl_site134] | 6.6 |
| CAGATAAGATTTTGTGGTACTATTTATTAAATTAGA [XGTACX_site2644] | 6.06 |
| CATACATATATTATTGCACACATATAAAATACCCCC [CACACA_site9292] | 10.4 |
| TTTTTTTTTTTTAATACACACATATTTATATTTATT [CACACA_site7802] | 6.63 |
| ATAAAAAAATTAAATACATGCACATATACACATACA [TGCATGCA_site129] | 8.6 |
| TAATAATCAAACTATACACACATAAATAAATATATA [CACACA_site156] | 6.52 |
| TTTTGTTATTTTTGTATGCACTACATATTATTATAT | 8.89 |
| AAGTTTTCTTAAAGATGTACTTTTTAAAAATAAAAT [XGTACX_site3063] | 6.15 |
| TATGTTTTTACATATTGTACATATTCTTGTAATACG [XGTACX_site1179] | 6.29 |
| ATATTATGTGATTGTGCACACTGGAGATTTTTTTTA [CACACA_site1453] | 11.2 |
| AAACGTGCGTATATGTGTACGCATATATATATATAT [XGTACX_site5252] | 9.26 |
| ATATTATACGCATATGTGCGCATACATTTTTTTGCA [GTGCAC_site9540] | 7.53 |
| ATTTTAAAAAGGATAGTGCAAATGTTAAAATAGGAC | 9.91 |
| ATGTGTATATATTATTGTACATATATATATATATAT [XGTACX_site4627] | 9.24 |
| GCATCATTTATTTGCACACCTATTATATACTTTTTA [CACACA_site2098] | 10.7 |
| TAAGTAATAGTTTGTGCACACTCAAGTATATCATAT [CACACA_site4035] | 11.1 |
| TGTATTAAAAATTTGGTGCAACTTTTACATAATAAT | 10.8 |
| ATTATTACTTTTTGAGTGCACATACACACAGACATA | 10 |
| AATGCACAGCTCTTAGGCAAAAGTGGGTATTTACAC [GTGCAC_negctrl_site579] | 8.63 |
| TCCTATATCACAAATGTGCACAGAAAAAAAAAATAT | 11 |
| TCAATTAGACGAAAATGTACATATGTATATATTTTT [XGTACX_site5027] | 6.25 |
| TAAATATAAACACAAACACACACATATATATATATA [CACACA_site7978] | 9.27 |

| Sequence | gcPBM binding intensity (ln) |
| --- | --- |
| AAATAGTTGTTATGGGTGCAAACCACATATATATAA [GTGCAC_site9428] | 8.79 |
| GTGTACAGTTTTTGCACACATATAAATAAAAAAAAG [CACACA_site3599] | 10.2 |
| CATACATACATACATACACACACATATATATATATA [CACACA_site8593] | 9.27 |
| AATATATCATTATATAAACACACAATATGTTTTTTA [CACACA_site9260] | 6.22 |
| AACATGCAAACATGCACACAGAAAAAAAAAATATAT [CACACA_site1565] | 9.37 |
| CTTTATATATATTGCGTGCACATTTTTTTTTTTTTT | 9.4 |
| AATAAATACTAAATGGTGCAAAATTTTTTAACACTG | 10 |
| ATACATAAAATTAAAACACACATTTTATTAAATACG [CACACA_site2167] | 6.44 |
| TTTTTTTATATTTTTAGTACACATTGGTATATATAT [XGTACX_site4114] | 6.77 |
| TGAAATAAATAATGCACACTCTACAGATATACGTAT [CACACA_site5270] | 10.1 |
| AAAAAAAAAAAAAGGTGTACATGCAAAATAAATTCT [XGTACX_site4592] | 6.48 |
| AATTAACAAAGACACACACACACACGCACAAAAAAA [CACACA_site6388] | 7.33 |
| AAAATATAAATTCATGTGCACATATATATTTTGTTA [GTGCAC_site9782] | 10.7 |
| CATTATAAAAAATAAAAAAGAAATAATTGTATATGC [CACACA_negctrl_site478] | 6.62 |
| ATAAACAAAAAAAAAAAATATATCAATATATATATA [CACACA_negctrl_site299] | 8.7 |
| GTGCTAAAAGTATATGCACACACATATATATGCACA [CACACA_site8472] | 10.6 |
| CACATAAATAATTAAACACACATTGTTCTAGACAAT [CACACA_site2378] | 6.51 |
| AAACAATAAAAGATTACACACATATATAGCATATAT [CACACA_site1698] | 6.82 |
| ATTTTATTTTTTAATAGTACTCATTTTTTATGTGAA [XGTACX_site5494] | 6.48 |
| AATTTTTTTTTTTTGTTGCACTTTTAGAGTTTTAAT [GTGCAC_site9519] | 7.37 |
| GATCCTGGTTCTTGTGGTACTTGTTCATTTGTTATA [XGTACX_site7164] | 6.69 |
| ACATATAAATGATATGTACACACATTTATATATATA [CACACA_site9152] | 7.4 |
| ATAATTTCATAATACGTGCACATAATATATAAAAAA | 10.9 |
| TATAAAAATAAGCACACACACAAATATATATTTATT [CACACA_site922] | 6.77 |

| Sequence | gcPBM binding intensity (ln) |
| --- | --- |
| TTTTATTCCTTCTTTGCACACGTTTAAAAATATATA [CACACA_site2899] | 10.3 |
| TTTTTATGTGTATATTATTACATTTACATCTTTAAC [CACACA_negctrl_site1676] | 6.64 |
| TTACATATATTGGGGTGTACATATATTTTCCTTCAC [XGTACX_site6224] | 7.35 |
| TGGGCACCCATATACACACACAAATACAATGATAAA [CACACA_site4762] | 6.48 |
| TATATATATATTTTTTGTACATATTATATAATATAC [XGTACX_site5187] | 8.42 |
| TATAAAGATATAAATGCACACGTATTAAAAAAAAAA [CACACA_site8223] | 8.22 |
| TATTACACATATTATGTGCACATATATAATCAATAT | 10.9 |
| AGCATTTTTCATTTTGCACACATGTTTTATGGGTAT [CACACA_site5839] | 10.5 |
| AACTCATAGCGGTGTGCACACAAAAAATTAAAAAAA [CACACA_site3033] | 11 |
| AATCATATTAGTATGGTGCAACATATATAAATATAT | 11 |
| TATAACCGAATGTGTACACAAAATAATGTTATATAT [CACACA_site5627] | 7.77 |
| ATGAGTGCACAAATATATATATATATATATATATAT [CACACA_negctrl_site404] | 10.7 |
| TACTTATTTGATTGGGTGCATATATATAGTATGTAT [GTGCAC_site9845] | 9.2 |
| CTATTTTATATGTGCACACATATACACCCACAAATA [CACACA_site1131] | 10.1 |
| ATAATAAAATGGAGAGTGCATACATGTTTATTTTAT | 7.7 |
| ATTACACATATAGTAGTGCAATAACTCCAAAAAAAA | 9.55 |
| TTATAAAAGAAAAAAAAAAAAAAAAAAAAAAAAAAA [CACACA_negctrl_site1006] | 6.11 |
| ATCGCGAAGTAGCATTCACACACAGCAAAATATATA [CACACA_site9162] | 6.65 |
| ACAAAACTTTTAAGAACACACAAAAATGTACTATCG [CACACA_site7245] | 6.17 |
| AATATAAATATTAAAACACACATAAAAAGATTATTA [CACACA_site1764] | 6.29 |
| TTATATGTTTTGTGTACACAATTTATTAAATTAATA [CACACA_site5645] | 8.03 |
